Screens from PubChem BioAssay.
A selection: hits, their analogues and other compounds. The true share with any hit is near 2.8%.
Peg3 prom inh: reduces Peg3 promoter-driven luciferase expression in HeLa; HeLa PEG-Prom luciferase reporter, luminescence, overnight; inhibition, % at 20 µM; 360,000 compounds, 1.7% hits;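 active means inhibition of at least 50% at 20 µM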
CF NFkB block: blocks PAF-induced NF-kB reporter in cystic fibrosis cells | KKLEB NF-kB-GFP reporter, GFP fluorescence overnight | 360,000 compounds, 0.86% hits | inhibition, % at 5 µM;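 active means at least 50% inhibition at 5 µM, scaled per plate between neutral and stimulator controls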;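 further: PAF is a Pseudomonas aeruginosa culture filtrate used as stimulus; plate controls were PAF-stimulated DMSO wells for no effect and unstimulated DMSO wells for full effect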
TRPM1 prom inh: reduces MITF-dependent TRPM1 promoter luciferase signal; SK-MEL-5 TRPM1 promoter luciferase, 24 h; inhibition, % at 12.5 µM; AID 488899; 330,000 compounds, 0.83% hits;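 active means mean inhibition across replicates of 60% or more, whatever share of single replicates reaches that level; inconclusive means some that reach 60%, reason not given; inactive means mean inhibition across replicates below 60%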
HIF-2a block: inhibitors of HIF-2a; 786-0 RCC cells HIF-2a reporter, luciferase luminescence, overnight; inhibition, % at 18.8 µM; 360,000 compounds, 0.72% hits;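 active means inhibition of the luminescence signal of 40% or more relative to plate controls, in a single-dose primary screen at 18.75 µM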
Shn3 3UTR inh: inhibitors of Schnurri-3 3'UTR reporter in osteoblasts; Clone20 osteoblast Shn3 3'UTR firefly luciferase, 24 h; inhibition, % at 12.5 µM; 360,000 compounds, 0.52% hits;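 active means mean inhibition of at least 75% with every replicate also reaching 75%; inconclusive means mean inhibition at least 75% but some replicate below; inactive means mean inhibition below 75%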;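 further: 0% = median of neutral control wells and 100% = pilot-screen positive control compound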
KKLEB cytotox: CF airway cell cytotoxicity counter-screen | activity change (cytotoxicity), % at 5 µM | KKLEB CF airway cells viability, ATPlite luminescence, overnight; active compounds read low; cells stimulated with P. aeruginosa culture filtrate | 360,000 compounds, 0.36% hits | AID 602141;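 active means corrected activity change at or below -50% at 5 µM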
* = called active by the depositor.

Results for N#CCc1ccc(OC(=O)c2ccncc2)cc1 ?
Peg3 prom inh: 3.0; CF NFkB block: 4.0; TRPM1 prom inh: 9.6; HIF-2a block: 13.9; Shn3 3UTR inh: -1.0; KKLEB cytotox: -4.2

Results for Cc1nnc(Sc2cc(NCCO)c([N+](=O)[O-])c3nonc23)s1 ?
Peg3 prom inh: 31.1; CF NFkB block: -10.5; TRPM1 prom inh: 67.3*; HIF-2a block: 25.2; Shn3 3UTR inh: 33.7; KKLEB cytotox: 20.4

Results for c1ccc2c(c1)CCN(c1ncnc3c1[nH]c1ccccc13)C2 ?
Peg3 prom inh: 29.9; CF NFkB block: -19.5; TRPM1 prom inh: 54.9; HIF-2a block: 0.1; Shn3 3UTR inh: 89.0*; KKLEB cytotox: 0.4

Results for Oc1c(N=Nc2ccc(F)cc2)ccc2ccccc12 ?
Peg3 prom inh: -177.5; CF NFkB block: 3.1; TRPM1 prom inh: -11.4; HIF-2a block: -135.0; Shn3 3UTR inh: -56.4; KKLEB cytotox: -23.1

Results for CSc1cccc(NC(=S)N(CCCN2CCCC2)Cc2cccs2)c1 ?
Peg3 prom inh: 0.9; CF NFkB block: -8.4; TRPM1 prom inh: -5.4; HIF-2a block: 5.2; Shn3 3UTR inh: 15.0; KKLEB cytotox: -10.0

How did C=C1C(=O)[C@]23C[C@H]1CCC2[C@@]1(C)C(C[C@@H]3O)[C@](C)(C(=O)OC)CC[C@@H]1OC(C)=O (stereo not given in full) do in these assays?
Peg3 prom inh: 102.2*; CF NFkB block: 89.3*; HIF-2a block: 97.7*; Shn3 3UTR inh: 98.2*; KKLEB cytotox: -100.5*

How did O=C(CCS(=O)(=O)c1ccccc1)Nc1nc2c(s1)COc1ccccc1-2 do in these assays?
Peg3 prom inh: 92.5*; CF NFkB block: 8.3; TRPM1 prom inh: 1.2; HIF-2a block: -43.1; Shn3 3UTR inh: 1.4; KKLEB cytotox: 3.7

Results for CCN1/C(=C/c2ccc3cc(C)ccc3[n+]2CC)Sc2ccccc21 ?
Peg3 prom inh: 104.3*; CF NFkB block: -312.3; TRPM1 prom inh: 101.3*; HIF-2a block: 74.9*; Shn3 3UTR inh: 84.4; KKLEB cytotox: -3.3

What do the screens show for `O=C1C=C(Nc2ccc(F)cc2)c2ccccc2C1=O`?
Peg3 prom inh: 11.8; CF NFkB block: 82.5*; TRPM1 prom inh: 96.5*; HIF-2a block: -32.0; Shn3 3UTR inh: 8.5; KKLEB cytotox: -18.9

What do the screens show for `CC(O)CNC(=O)Cc1cc(=O)[nH]c(=O)[nH]1` (stereo not given)?
Peg3 prom inh: 2.8; CF NFkB block: -1.7; TRPM1 prom inh: -8.5; HIF-2a block: 18.5; Shn3 3UTR inh: 4.0; KKLEB cytotox: 0.1

What do the screens show for `O=C1OC[C@H](Cc2ccc3c(c2)OCO3)/C1=C\c1ccc2c(c1)OCO2`?
Peg3 prom inh: 2.6; CF NFkB block: -34.3; TRPM1 prom inh: 17.9; HIF-2a block: -72.9; Shn3 3UTR inh: 81.6; KKLEB cytotox: 18.3

Results for N=c1c2c(n(Cc3ccc(Br)cc3)c3c1CCC3)CCCC2 ?
Peg3 prom inh: 22.3; CF NFkB block: 45.0; TRPM1 prom inh: 64.7*; HIF-2a block: 15.4; Shn3 3UTR inh: 82.3; KKLEB cytotox: -58.9*

What do the screens show for `CCOC(=O)c1c(NC(=O)C2c3ccccc3Oc3ccccc32)sc(C(C)=O)c1C`?
Peg3 prom inh: 19.2; CF NFkB block: -3.4; TRPM1 prom inh: 8.5; HIF-2a block: 24.2; Shn3 3UTR inh: 88.8*; KKLEB cytotox: -7.0

What do the screens show for `COc1cccc(CC2(CO)CCCN(Cc3ccc(CN4CCCCC4)s3)C2)c1` (stereo not given)?
Peg3 prom inh: 8.0; CF NFkB block: -3.1; TRPM1 prom inh: 5.1; HIF-2a block: 9.1; Shn3 3UTR inh: -12.2; KKLEB cytotox: -14.4

How did Cc1cc(NC(=O)c2ccccc2F)nc2c1c(=O)oc1ccccc12 do in these assays?
Peg3 prom inh: 8.3; CF NFkB block: -39.1; TRPM1 prom inh: 6.4; HIF-2a block: 8.0; Shn3 3UTR inh: 10.9; KKLEB cytotox: 14.2

Results for CC(C)c1ccc(NC(=O)Nc2nc(C(N)c3ccccc3Cl)cs2)cc1 (stereo not given) ?
Peg3 prom inh: 87.5*; CF NFkB block: 19.1; HIF-2a block: 8.4; Shn3 3UTR inh: 73.5; KKLEB cytotox: -15.9

What do the screens show for `Nc1ccc(O)c2c(=O)cc(-c3ccccc3Cl)oc12`?
Peg3 prom inh: -239.1; CF NFkB block: 11.2; TRPM1 prom inh: -111.9; HIF-2a block: -262.1; Shn3 3UTR inh: -63.7; KKLEB cytotox: -10.8

What do the screens show for `Cc1ccc(-c2cc(-c3ccccc3)nc(Cl)n2)cc1`?
Peg3 prom inh: -45.3; CF NFkB block: -6.7; TRPM1 prom inh: -2.8; HIF-2a block: -96.3; Shn3 3UTR inh: -10.7; KKLEB cytotox: -2.6

What do the screens show for `Cn1c(SCC(=O)NCCc2ccccc2)ncc(C(=O)Nc2ccc(F)cc2)c1=O`?
Peg3 prom inh: -10.1; CF NFkB block: 4.8; TRPM1 prom inh: 25.4; HIF-2a block: 19.3; Shn3 3UTR inh: -21.0; KKLEB cytotox: 1.6

How did CCC(C)NS(=O)(=O)c1ccc(S(=O)(=O)N2CCCC3(CCCCC3)C2)cc1 (stereo not given) do in these assays?
Peg3 prom inh: 24.1; CF NFkB block: 9.2; TRPM1 prom inh: 19.4; HIF-2a block: 16.1; Shn3 3UTR inh: 85.8*; KKLEB cytotox: 8.2

How did CCc1nc2c(OCC3CCCCC3)cccn2c1N(C)C(=O)c1ccc(C)cc1 do in these assays?
Peg3 prom inh: 21.6; CF NFkB block: 19.5; HIF-2a block: 22.9; Shn3 3UTR inh: 10.7; KKLEB cytotox: 2.7

Results for CCOc1ccc(C(=O)c2cc([N+](=O)[O-])ccc2N2CCOCC2)cc1 ?
Peg3 prom inh: -14.4; CF NFkB block: 55.2*; TRPM1 prom inh: 33.8; HIF-2a block: 28.3; Shn3 3UTR inh: 4.3; KKLEB cytotox: -42.9

Results for Cc1cccc(C)c1NC(=O)C1(C)CN(S(C)(=O)=O)CC(=O)N1Cc1cccc(F)c1 (stereo not given) ?
HIF-2a block: -2.3

Results for COc1ccc2c(c1)C1(Nc3ccccc3-c3nc4ccccc4n31)C(=O)N2 (stereo not given) ?
Peg3 prom inh: 5.7; CF NFkB block: -0.3; TRPM1 prom inh: 5.2; HIF-2a block: 8.0; Shn3 3UTR inh: 12.0; KKLEB cytotox: 1.4

What do the screens show for `CCc1nnc(NS(=O)(=O)c2ccc(NC(=O)c3ccc(C#N)cc3)cc2)s1`?
Peg3 prom inh: 9.3; CF NFkB block: -3.0; TRPM1 prom inh: -0.6; HIF-2a block: 10.4; Shn3 3UTR inh: -12.2; KKLEB cytotox: 2.3

How did CC1=NN(c2ccc(C)cc2)C(=O)/C1=C/c1ccc(-c2cc([N+](=O)[O-])ccc2O)o1 do in these assays?
Peg3 prom inh: 17.3; CF NFkB block: 54.1*; TRPM1 prom inh: 5.5; HIF-2a block: -13.5; Shn3 3UTR inh: -4.7; KKLEB cytotox: -41.3
